Test results: PubChem BioAssay (NCATS)
Records with an inconclusive call do not appear. Where a call stands in place of a potency, no number is given. A structure can be active in one record and inactive in another. Activity calls are given as the source filed them. Unless noted, calls follow the shape of the full dose curve.

What was measured:
[1] = Primary qHTS for inhibitors of SARS-S pseudo-typed particle cell entry (AID 1479145); details: outcome: dose series up to 57.1 µM unless noted; also: nearly all actives have a fitted effect of over 45% in size; also: potency is read from the fitted curve at half-maximal effect
[2] = Primary qHTS for Huh7 cytotoxicity: counterscreen for inhibitors of MERS-S pseudotyped particle cell entry (AID 1479147); details: outcome: dose series up to 57.1 µM unless noted
[3] = Primary qHTS for inhibitors of MERS-S pseudo-typed particle cell entry (AID 1479149); details: outcome: dose series up to 57.1 µM unless noted; also: nearly all actives have a fitted effect of over 60% in size
[4] = Primary qHTS for Vero E6 cytotoxicity: counterscreen for inhibitors of SARS-S pseudo-typed particle cell entry (AID 1479150); details: outcome: dose series up to 57.1 µM unless noted
[5] = Cytotoxicity counterscreen for inhibitors of SARS-CoV-2 cell entry (AID 1645845); details: outcome: dose series up to 57.1 µM unless noted; also: nearly all actives have a fitted effect of over 50% in size; also: potency is read from the fitted curve at half-maximal effect
In short: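 After a 15 min room-temperature ATPLite 1step step, luminescence reflected ATP remaining in HEK293-ACE2 cells exposed to compound for 1 h plus 48 h at 37 C, with percent activity set by cell and no-cell controls.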

[6] = Primary qHTS to identify inhibitors of SARS-CoV-2 cell entry (AID 1645846); details: SARS-CoV-2 pseudovirus cell entry assay, luminescence; activity change, negative = inhibition: at 57.1 µM (top of the series) unless noted; also: nearly all actives have a fitted effect of over 45% in size
In short: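 Using luciferase-reporting pseudoviruses carrying Wuhan-Hu-1 spike, the screen tracks entry into stably ACE2-expressing cells over 48 hr. Activity is expressed relative to spike particles versus particles lacking any fusion protein.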

[7] = KB-8-5-11 P-gp reporter qHTS against the NCATS DSHEA and TCM libraries (AID 1919977; active = well fitted curve in the direction sought with a large enough effect; an effect the other way counts as inactive or inconclusive)
In short: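 Viability of drug-resistant KB-8-5-11 cells is measured by CellTiter-Glo luminescence following roughly 72 h treatment at 37C. Substances were titrated, with bortezomib as intraplate control.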

[8] = biological target: Peroxisome proliferator-activated receptor delta (Homo sapiens) (UniProt Q03181); experiment: qHTS assay for small molecule agonists of peroxisome proliferator-activated receptor delta signaling (AID 588534)
Chain of Peroxisome proliferator-activated receptor delta (Homo sapiens) (Q03181 whole entry, looked up): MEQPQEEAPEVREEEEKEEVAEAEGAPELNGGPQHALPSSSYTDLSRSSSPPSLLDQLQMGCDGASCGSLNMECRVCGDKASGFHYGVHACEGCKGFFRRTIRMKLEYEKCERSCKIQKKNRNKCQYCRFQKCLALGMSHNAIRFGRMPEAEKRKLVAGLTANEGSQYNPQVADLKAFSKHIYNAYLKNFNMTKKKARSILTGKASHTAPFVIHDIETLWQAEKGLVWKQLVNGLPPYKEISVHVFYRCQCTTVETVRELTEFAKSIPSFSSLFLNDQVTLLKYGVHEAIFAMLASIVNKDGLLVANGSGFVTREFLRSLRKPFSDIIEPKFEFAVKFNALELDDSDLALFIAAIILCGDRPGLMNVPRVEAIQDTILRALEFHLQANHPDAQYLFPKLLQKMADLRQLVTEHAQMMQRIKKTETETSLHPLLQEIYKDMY
In short: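 Titration series tested in agonist mode on beta-lactamase reporter cells; 18 hrs at 37 C after a 5 hr pre-incubation. Readout: CCF4 fluorescence, 2 hrs RT. Hill equation gives EC50 and maximal response.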

[9] = biological target: ATP-dependent 6-phosphofructokinase (Trypanosoma brucei brucei) (UniProt O15648); experiment: qHTS Assay to Find Inhibitors of T. brucei phosphofructokinase: hit validation (AID 492961; active = well fitted curve in the direction sought with a large enough effect; an effect the other way counts as inactive or inconclusive;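 also: luminescence reports ADP formed as PFK phosphorylates fructose-6-phosphate with ATP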)
Chain of ATP-dependent 6-phosphofructokinase (Trypanosoma brucei brucei) (O15648 whole entry, looked up): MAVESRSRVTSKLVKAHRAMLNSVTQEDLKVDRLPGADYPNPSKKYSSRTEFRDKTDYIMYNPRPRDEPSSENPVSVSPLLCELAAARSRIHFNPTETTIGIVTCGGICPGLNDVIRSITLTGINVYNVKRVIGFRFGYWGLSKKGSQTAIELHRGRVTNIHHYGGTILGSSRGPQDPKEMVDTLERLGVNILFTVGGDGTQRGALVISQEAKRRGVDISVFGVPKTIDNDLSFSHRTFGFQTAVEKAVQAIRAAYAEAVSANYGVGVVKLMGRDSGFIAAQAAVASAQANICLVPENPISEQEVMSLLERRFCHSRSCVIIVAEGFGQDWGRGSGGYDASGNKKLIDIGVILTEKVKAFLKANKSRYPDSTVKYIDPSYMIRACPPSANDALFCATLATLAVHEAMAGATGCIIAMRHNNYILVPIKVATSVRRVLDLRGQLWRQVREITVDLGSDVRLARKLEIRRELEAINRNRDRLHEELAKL
In short: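 Reaction: 0.1 M triethanolamine pH 8.0, 5 mM MgCl2, F6P 0.5 mM, ATP 0.1 mM, PFK 1.25 nM, 45 min RT. Read-out: ADP-Glo luminescence. Analysis: concentration-response fits, classed by r2 and efficacy.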

[10] = biological target: Glutathione peroxidase 1 (Homo sapiens) (UniProt P07203); experiment: Primary qHTS Assay for Inhibitors of Recombinant Selenoprotein Glutathione Peroxidase 1 (GPX1) (AID 1845191; active = well fitted curve in the direction sought with a large enough effect; an effect the other way counts as inactive or inconclusive; also: nearly all actives have a fitted effect of over 65% in size)
Chain of Glutathione peroxidase 1 (Homo sapiens) (P07203 whole entry, looked up): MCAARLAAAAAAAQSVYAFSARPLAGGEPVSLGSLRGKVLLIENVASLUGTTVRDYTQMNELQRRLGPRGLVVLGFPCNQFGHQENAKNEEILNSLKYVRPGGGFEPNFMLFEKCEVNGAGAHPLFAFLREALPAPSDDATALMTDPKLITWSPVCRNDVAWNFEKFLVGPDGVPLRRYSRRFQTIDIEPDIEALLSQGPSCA
In short: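 GPX1 10 nM, GR 100 nM, GSH 1 mM, NADPH 0.5 mM, CHP 0.5 mM (final). 30-min cpd preincubation, RT. Ex340/Em450 read t=0, t=15 min.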

[11] = biological target: Phospholipid hydroperoxide glutathione peroxidase GPX4 (Homo sapiens) (UniProt P36969); experiment: Primary qHTS Assay for Inhibitors of Recombinant Selenoprotein Glutathione Peroxidase 4 (GPX4) (AID 1845192; active = well fitted curve in the direction sought with a large enough effect; an effect the other way counts as inactive or inconclusive; also: nearly all actives have a fitted effect of over 65% in size)
Chain of Phospholipid hydroperoxide glutathione peroxidase GPX4 (Homo sapiens) (P36969 whole entry, looked up): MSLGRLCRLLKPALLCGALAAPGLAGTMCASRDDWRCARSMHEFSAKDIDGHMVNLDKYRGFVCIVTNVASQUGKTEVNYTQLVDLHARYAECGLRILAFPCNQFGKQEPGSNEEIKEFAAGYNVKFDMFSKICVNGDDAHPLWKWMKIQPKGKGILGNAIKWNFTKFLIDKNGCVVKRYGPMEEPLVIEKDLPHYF
In short: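 qHTS, GR-coupled: GPX4 200 nM + cpd 30 min RT → GSH 1 mM, NADPH 0.5 mM, GR 100 nM → CHP 0.5 mM start; fluor 340/450 at t0 and t15 min; no-enzyme wells as control.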

[12] = biological target: Bile acid receptor (Homo sapiens) (UniProt Q96RI1); experiment: qHTS assay for small molecule agonists of farnesoid X receptor signaling (AID 588527); details: HEK293T FXR-UAS-bla, beta-lactamase ratio, 16 h; stronger effect = higher value
Chain of Bile acid receptor (Homo sapiens) (Q96RI1 whole entry, looked up): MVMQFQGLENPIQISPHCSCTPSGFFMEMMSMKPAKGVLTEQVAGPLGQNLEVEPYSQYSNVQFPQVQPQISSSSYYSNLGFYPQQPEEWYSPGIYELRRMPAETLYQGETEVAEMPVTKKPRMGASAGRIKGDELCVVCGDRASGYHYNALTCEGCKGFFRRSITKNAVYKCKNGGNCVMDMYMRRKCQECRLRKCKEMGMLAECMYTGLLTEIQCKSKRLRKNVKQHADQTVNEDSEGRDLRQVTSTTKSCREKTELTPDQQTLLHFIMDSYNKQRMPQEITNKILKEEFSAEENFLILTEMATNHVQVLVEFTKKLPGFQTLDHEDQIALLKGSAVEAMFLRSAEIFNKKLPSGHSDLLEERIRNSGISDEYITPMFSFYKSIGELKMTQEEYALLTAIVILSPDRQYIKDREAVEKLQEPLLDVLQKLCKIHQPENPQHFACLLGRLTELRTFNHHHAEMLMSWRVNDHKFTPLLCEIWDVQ
In short: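 FXR-UAS-bla HEK293T, 10% dialyzed FBS; cpds up to 92 uM titration, 16 h 37 C; CCF4 dye 2 h RT; fluorescence. Normalized to chenodeoxycholic acid 100 uM (100%) and DMSO (0%); Hill fit gives EC50, efficacy.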

[13] = biological target: Nuclear receptor subfamily 1 group I member 3 (Homo sapiens) (UniProt Q14994); experiment: Primary qHTS for antagonist of constitutive androstane receptor (CAR) against the NCATS DSHEA and TCM libraries (AID 1794836; active = well fitted curve in the direction sought with a large enough effect; an effect the other way counts as inactive or inconclusive)
Chain of Nuclear receptor subfamily 1 group I member 3 (Homo sapiens) (Q14994 whole entry, looked up): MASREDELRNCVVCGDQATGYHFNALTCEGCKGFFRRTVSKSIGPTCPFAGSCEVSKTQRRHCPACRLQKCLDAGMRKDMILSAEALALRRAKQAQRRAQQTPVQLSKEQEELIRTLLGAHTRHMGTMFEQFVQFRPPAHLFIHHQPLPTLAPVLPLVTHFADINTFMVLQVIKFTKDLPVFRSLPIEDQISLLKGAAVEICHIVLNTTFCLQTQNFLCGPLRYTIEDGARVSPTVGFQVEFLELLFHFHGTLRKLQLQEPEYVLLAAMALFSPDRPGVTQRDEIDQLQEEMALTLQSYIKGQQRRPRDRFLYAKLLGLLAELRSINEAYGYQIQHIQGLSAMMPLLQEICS
In short: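 HepG2 cells stably carrying hCAR and a CYP2B6 luciferase reporter (2,500 cells/well) attached for 5 h, then received compounds with 48 uM CITCO for 24 h at 37C. ONE-Glo luminescence read antagonism; CellTiter-Fluor (405/540 nm) gave viability.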

[14] = qHTS profiling of the MIPE4 collection as inhibitors of Plasmodium falciparum (3D7) proliferation (AID 743344; call rule not given here); details: P. falciparum 3D7 in erythrocytes, SYBR Green DNA fluorescence, 72 h; at 28.5 µM (top of the series)
In short: (§1)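 Parasite DNA was quantified by SYBR Green I fluorescence (ex 485, em 535 nm) after overnight lysis in saponin/Triton buffer at room temperature. Cultures at 0.3% parasitemia and 2.5% hematocrit were first exposed to compound for 72 h at 37 C; signals were normalised to artemisinin (0.29 uM) and vehicle wells.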

[15] = qHTS profiling of the MIPE4 collection as inhibitors of Plasmodium falciparum (DD2) proliferation (AID 743345; call rule not given here); details: P. falciparum Dd2 in erythrocytes, SYBR Green DNA, 72 h; at 28.5 µM (top of the series)
In short: as §1

[16] = qHTS profiling of the MIPE4 collection as inhibitors of Plasmodium falciparum (DD2) proliferation (Rep 2) (AID 743346; call rule not given here); details: P. falciparum Dd2 in erythrocytes, SYBR Green DNA, 72 h; at 28.5 µM (top of the series)
In short: as §1

[17] = qHTS assay for small molecule agonists of retinoid X receptor alpha signaling (AID 588544); details: HEK293T RXRa-UAS-bla, beta-lactamase reporter, 18 h; 530 nm emission
[18] = biological target: Retinoic acid receptor RXR-alpha (Homo sapiens) (UniProt P19793); experiment: as above
Chain of Retinoic acid receptor RXR-alpha (Homo sapiens) (P19793 whole entry, looked up): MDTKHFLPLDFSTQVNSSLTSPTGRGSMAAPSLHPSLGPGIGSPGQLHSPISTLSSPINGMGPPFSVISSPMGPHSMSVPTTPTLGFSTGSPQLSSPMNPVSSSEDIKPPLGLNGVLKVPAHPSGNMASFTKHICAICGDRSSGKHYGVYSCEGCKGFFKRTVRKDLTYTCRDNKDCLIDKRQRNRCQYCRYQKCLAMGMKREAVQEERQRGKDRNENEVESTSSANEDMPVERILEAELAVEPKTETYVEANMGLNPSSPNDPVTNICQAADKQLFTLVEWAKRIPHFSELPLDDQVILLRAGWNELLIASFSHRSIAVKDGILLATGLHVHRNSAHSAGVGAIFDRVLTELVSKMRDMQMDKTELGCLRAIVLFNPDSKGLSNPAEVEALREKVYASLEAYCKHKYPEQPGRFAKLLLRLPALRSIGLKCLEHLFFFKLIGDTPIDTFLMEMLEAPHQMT

[19] = biological target: Thyroid hormone receptor beta (Homo sapiens) (UniProt P10828); experiment: qHTS assay for small molecule agonists of thyroid hormone receptor beta signaling (AID 588545)
Chain of Thyroid hormone receptor beta (Homo sapiens) (P10828 whole entry, looked up): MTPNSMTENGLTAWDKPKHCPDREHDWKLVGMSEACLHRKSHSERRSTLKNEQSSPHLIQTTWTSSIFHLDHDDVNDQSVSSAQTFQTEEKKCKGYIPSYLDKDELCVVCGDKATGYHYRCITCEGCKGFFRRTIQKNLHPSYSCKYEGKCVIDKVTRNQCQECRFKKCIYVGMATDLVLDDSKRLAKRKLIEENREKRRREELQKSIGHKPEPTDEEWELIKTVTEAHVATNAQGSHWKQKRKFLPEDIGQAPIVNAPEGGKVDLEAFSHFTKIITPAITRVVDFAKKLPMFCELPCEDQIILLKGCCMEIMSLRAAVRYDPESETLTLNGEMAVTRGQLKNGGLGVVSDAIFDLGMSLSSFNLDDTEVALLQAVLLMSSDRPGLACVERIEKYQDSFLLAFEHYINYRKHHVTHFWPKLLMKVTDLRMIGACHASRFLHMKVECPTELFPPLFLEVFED
In short: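 Agonist-mode beta-lactamase reporter assay, HEK 293 cells, 2% charcoal/dextran FBS; cells plated 4 hrs, compound 18 hrs at 37 C, CCF4 2 hrs RT. Normalized to 10 nM T3 (100%) and DMSO (0%); Hill fit gives EC50, efficacy.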

[20] = qHTS assay for small molecule agonists of the antioxidant response element (ARE) signaling pathway (AID 651741; active = well fitted activation curve with a large enough effect in the signal ratio; the % refers to the signal ratio; also: potency is read from the fitted curve at half-maximal effect)
In short: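 Beta-lactamase reporter expression driven by the antioxidant response element in HepG2 cells was detected by fluorescence with LiveBLAzer B/G FRET substrate (2 h, room temperature) following 16 h compound treatment at 37 C.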

CCCCC/C=C\C/C=C\C/C=C\CCCCC(=O)O
Potency [1]: inactive | Potency [2]: inactive | Potency [3]: inactive | Potency [4]: inactive | Potency [5]: inactive | activity change, negative = inhibition [6]: -13.4% [at 114 µM] | activity change, negative = inhibition [7]: 5.04% [at 3.26 µM] (inactive)

CC/C=C\C/C=C\C/C=C\C/C=C\C/C=C\CCCC(=O)O
Potency [1]: inactive | Potency [2]: inactive | Potency [3]: inactive | Potency [4]: inactive | Potency [5]: inactive | activity change, negative = inhibition [6]: -29% | Potency [7]: inactive

COC(=O)c1ccccc1O
outcome [8]: inactive | Potency [1]: inactive | Potency [2]: inactive | Potency [3]: inactive | Potency [4]: inactive | Potency [5]: inactive | activity change, negative = inhibition [6]: 3.44%

NC(=O)CCC1NC(=O)C(Cc2ccccc2)NC(=O)C(Cc2ccc(O)cc2)NC(=O)CCSSCC(C(=O)N2CCCC2C(=O)NC(CCCN=C(N)N)C(=O)NCC(N)=O)NC(=O)C(CC(N)=O)NC1=O (stereo unspecified)
Potency [9]: inactive | Potency [1]: inactive | Potency [2]: inactive | Potency [3]: inactive | Potency [4]: inactive | Potency [5]: inactive | activity change, negative = inhibition [6]: -25.4% [at 27.1 µM]

O=C(O)c1ccccc1C(c1ccc(O)cc1)c1ccc(O)cc1
outcome [8]: inactive | Potency [1]: inactive | Potency [2]: inactive | Potency [3]: inactive | Potency [4]: inactive | Potency [5]: inactive | activity change, negative = inhibition [6]: -24.4%

CCC[C@@H]1CC(=O)N([C@@H](CC)C(N)=O)C1
Potency [1]: inactive | Potency [2]: inactive | Potency [3]: inactive | Potency [4]: inactive | Potency [5]: inactive | activity change, negative = inhibition [6]: -22.5% | Potency [10]: inactive | Potency [11]: inactive

C=C[C@H]1CN2CC[C@H]1C[C@H]2[C@H](O)c1ccnc2ccccc12
Potency [1]: inactive | Potency [2]: inactive | Potency [3]: inactive | Potency [4]: inactive | Potency [5]: inactive | Potency [10]: inactive | Potency [11]: inactive

C[C@H](CCC(=O)O)[C@H]1CC[C@H]2[C@@H]3[C@H](O)C[C@@H]4C[C@H](O)CC[C@]4(C)[C@H]3C[C@H](O)[C@]12C
activation [12]: 1.14% (inactive) | Potency [1]: inactive | Potency [2]: inactive | Potency [3]: inactive | Potency [4]: inactive | Potency [5]: inactive | Potency [6]: inactive

CC(C)=CCC/C(C)=C/C=C/C(C)=C/C=C/C(C)=C/C=C/C=C(C)/C=C/C=C(C)/C=C/C=C(\C)CCC=C(C)C
Potency [1]: inactive | Potency [2]: inactive | Potency [3]: inactive | Potency [4]: inactive | Potency [5]: inactive | Potency [13]: inactive

CC1(C)S[C@@H]2[C@H](NC(=O)COc3ccccc3)C(=O)N2[C@H]1C(=O)O
outcome [8]: inactive | Potency [1]: inactive | Potency [2]: inactive | Potency [3]: inactive | Potency [4]: inactive | Potency [5]: inactive | activity change, negative = inhibition [6]: -8.38%

CN[C@@H]1[C@H](O)[C@H](O[C@@H]2[C@H](O)[C@@H](O[C@H]3O[C@H]([C@@H](C)NC)CC[C@H]3N)[C@@H](N)C[C@H]2N)OC[C@]1(C)O
parasite growth, % of DMSO control [14]: 81.2% | parasite growth remaining, % of DMSO control (lower = more inhibition) [15]: 98.7% | parasite growth, % of control (lower = inhibition) [16]: 196% | outcome [1]: inactive [at 11.4 µM] | activity change, negative = cytotoxicity [2]: -2.83% [at 11.4 µM] (inactive) | outcome [3]: inactive [at 11.4 µM] | activity change, negative = cytotoxicity [4]: -14.2% [at 11.4 µM] (inactive) | activity change, negative = cytotoxicity [5]: -14.3% [at 11.3 µM] (inactive) | activity change, negative = inhibition [6]: -8.26% [at 11.3 µM]

C=CCCCCCCCCC(=O)O[C@H]1CC[C@H]2[C@@H]3CCC4=CC(=O)C=C[C@]4(C)[C@H]3CC[C@]12C
Potency [1]: inactive | Potency [2]: inactive | Potency [3]: inactive | Potency [4]: inactive | Potency [5]: inactive | Potency [10]: inactive | Potency [11]: inactive

Cc1cccc(O)c1
outcome [8]: inactive | max response [17]: -15.1% | Potency [18]: inactive | outcome [19]: inactive | Potency [20]: 355 µM (active) and inactive | Potency [1]: inactive | Potency [2]: inactive | Potency [3]: inactive | Potency [4]: inactive | Potency [5]: inactive

CC1(C)C2CCC1(C)C(O)C2 (stereo unspecified)
Potency [1]: inactive | Potency [2]: inactive | Potency [3]: inactive | Potency [4]: inactive | Potency [5]: inactive | Potency [7]: inactive

CCCCOc1ccc(C[N+]2(C)C3CCC2CC(OC(=O)[C@H](CO)c2ccccc2)C3)cc1 (stereo partly specified)
Potency [1]: inactive | Potency [2]: inactive | Potency [3]: inactive | Potency [4]: inactive | Potency [5]: inactive | activity change, negative = inhibition [6]: -21.1% | Potency [10]: inactive | Potency [11]: inactive

O=C(/C=C/c1cccc(S(=O)(=O)Nc2ccccc2)c1)NO
Potency [1]: 10 µM (active) | Potency [2]: inactive | Potency [3]: inactive | Potency [5]: 12.6 µM (active) | activity change, negative = inhibition [6]: -13.6%

CCOC(=O)CN[C@@H](C(=O)N1CC[C@H]1C(=O)NCc1ccc(/C(N)=N/O)cc1)C1CCCCC1
Potency [1]: inactive | Potency [2]: inactive | Potency [3]: inactive | Potency [4]: inactive | activity change, negative = inhibition [6]: -19.7%

C#C[C@]1(O)CC[C@H]2[C@@H]3CCC4=CC(=O)CCC4[C@H]3CC[C@@]21CC (stereo partly specified)
Potency [1]: inactive | Potency [2]: inactive | Potency [3]: inactive | Potency [4]: inactive | activity change, negative = inhibition [6]: -19.1%

CCCC(=O)O[C@]1(C(=O)COC(C)=O)CC[C@H]2C3C[C@H](F)C4=CC(=O)C=C[C@]4(C)[C@@]3(F)[C@@H](O)C[C@@]21C (stereo partly specified)
Potency [1]: inactive | Potency [2]: inactive | Potency [3]: inactive | Potency [4]: inactive | activity change, negative = inhibition [6]: -5.47%

CC[N+]1(C)C2CC(OC(=O)[C@H](CO)c3ccccc3)CC1[C@@H]1O[C@H]21 (stereo partly specified)
Potency [1]: inactive | Potency [2]: inactive | Potency [3]: inactive | Potency [4]: inactive | activity change, negative = inhibition [6]: -33.5% | Potency [10]: inactive | Potency [11]: inactive

N[C@@H]1CCCCN(c2c(F)cc3c(=O)c(C(=O)O)cn(C4CC4)c3c2Cl)C1
Potency [1]: inactive | Potency [2]: inactive | Potency [3]: inactive | Potency [4]: inactive | activity change, negative = inhibition [6]: -8.2%

CC(=O)OCC(=O)[C@@]1(O)CC[C@H]2[C@@H]3C[C@H](C)C4=CC(=O)C=C[C@]4(C)[C@H]3[C@@H](O)C[C@@]21C
Potency [1]: inactive | Potency [2]: inactive | Potency [3]: inactive | Potency [5]: inactive
